# Measured values taken from ChEMBL document CHEMBL3433997, “St. Jude Leishmania screening dataset” (2016).
# Biological target: Solute carrier family 2, facilitated glucose transporter member 1 (Homo sapiens) (UniProt P11166)
# Assay: ST_JUDE_LEISH: Cytotoxicity at 2uM final concentration against transgenic Leishmania Mexicana promastigotes LmGLUT1 that are glucose transport deficient and complemented with the human glucose transporter GLUT1. Activity is measured by DNA content using SYBR green in vitro
# Type: functional
# Chain of Solute carrier family 2, facilitated glucose transporter member 1 (Homo sapiens) (P11166 whole entry): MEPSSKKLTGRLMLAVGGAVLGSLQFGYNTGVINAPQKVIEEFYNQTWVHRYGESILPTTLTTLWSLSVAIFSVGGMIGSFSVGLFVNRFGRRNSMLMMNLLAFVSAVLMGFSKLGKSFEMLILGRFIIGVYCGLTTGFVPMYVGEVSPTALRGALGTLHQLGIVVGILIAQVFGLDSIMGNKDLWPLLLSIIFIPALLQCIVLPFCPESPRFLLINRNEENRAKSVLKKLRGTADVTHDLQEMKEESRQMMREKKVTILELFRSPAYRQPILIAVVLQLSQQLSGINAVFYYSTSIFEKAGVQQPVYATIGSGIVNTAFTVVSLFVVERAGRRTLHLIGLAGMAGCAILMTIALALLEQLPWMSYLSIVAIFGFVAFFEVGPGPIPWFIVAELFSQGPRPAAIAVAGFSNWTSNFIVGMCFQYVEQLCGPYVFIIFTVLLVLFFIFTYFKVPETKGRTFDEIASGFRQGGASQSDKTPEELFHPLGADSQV
row,SMILES,inhibition
1,FC(F)(F)c1ccc2[nH]c(-c3ccc(-c4ccc(CN5CCN(c6cnccn6)CC5)cc4)s3)nc2c1,2.24%
2,CCN(CC)CCOC(=O)c1ccc(NC(=O)c2cc(-c3ccc(C)cc3)nc3ccccc23)cc1,1.71%
3,COc1ccc(NC(=O)CCNc2cc(C)nc(Nc3ccccc3)n2)cc1,5.84%
4,COc1ccc(-c2ccccc2CNC2Cc3ccccc3C2)cc1S(=O)(=O)NCCN1CCCC1,2.56%
5,CCCN(CCC)CCCCC(C)Nc1c2ccc(Cl)cc2nc2ccc(OC)cc12 (stereo not given),8.02%
6,O=C(Cn1cc(C(F)(F)F)cc(Cl)c1=O)N1CCN(S(=O)(=O)c2ccc(Cl)cc2)CC1,2.2%
7,Cc1ccc(NC(=O)c2ccc(CN3CCCN(Cc4cccc(O)c4)CC3)cc2)cc1F,7.81%
8,O=C(COc1ccccc1Cl)N1CCc2cc3nccc(N4CCN5CCC[C@H]5C4)c3cc21,6.5%
9,CCn1c(-c2nonc2N)nc2c(-c3cccc(NC(=O)Nc4cccc(OC)c4)c3)ncc(OCCCN)c21,0.06%
10,CN(C(=O)NCCc1ccccc1)C1CCN(CCCCCNC(=O)/C=C/c2ccc(Cl)c(Cl)c2)CC1,14.9%
11,O=C(Nc1cc(F)cc(-c2cccnc2)c1)c1ccc2c(=O)n(Cc3ccccc3)cnc2c1,0.81%
12,CC(C)(NCc1ncc[nH]1)c1nc(-c2ccc(Cl)c(O)c2)c(-c2ccncc2)[nH]1,2.76%
13,Cc1cccc2nc(-c3ccc(-c4cccc(CN5CCN(c6ccc(C#N)cn6)CC5)c4)s3)[nH]c12,0.91%
14,CCN(C1CCCCC1)S(=O)(=O)c1ccc(OC)c(N2CCN(C(=O)C(Cl)(Cl)Cl)CC2)c1,-1.48%
15,CC(=O)Nc1nc(C(=O)Nc2ccc(-c3ccc(-c4nc5ccccc5[nH]4)cc3)cc2)cs1,4.03%
16,Cc1cccc2nc(-c3ccc(-c4ccc(CNCc5ccccc5)cc4)s3)[nH]c12,8.05%
17,O=C(/C=C/c1c(Cl)cccc1Cl)NC1CCC(CN2CCC(c3c[nH]c4ccncc34)CC2)CC1 (stereo not given),5.27%
18,COCCNCc1ccc(-c2ccc3c(Nc4ccc(F)cc4Cl)ccnc3c2)o1,4.1%
19,CCCC(N)C(=O)NC1CCN(c2c(F)c(N)c3c(=O)c(C(=O)O)cn4c3c2Oc2ccccc2-4)C1 (stereo not given),82.5%
20,COc1cc(C2CCN(CCCCNC(=O)c3ccc(NC(=O)c4cc(C(F)(F)F)cc(C(F)(F)F)c4)cc3)CC2)ccc1OC(C)C,1.12%

row,SMILES,inhibition
1,COc1ccc2ccccc2c1CCCCN1CCN(CC(c2ccc(F)cc2)N2CCN(C3CCCC3)CC2)CC1 (stereo not given),2.16%
2,Cc1nnsc1C(=O)Nc1cccc(-c2ccc(-c3nc4ccccc4[nH]3)s2)c1,1.8%
3,Cc1ccc(NC(=O)NC2CCN(c3ccnc4cc(Cl)ccc34)CC2)cc1,9.02%
4,COc1ccc2ncc(F)c([C@@H](O)CN3CCC(NCc4cc(C#N)c5c(c4)CCO5)CC3)c2n1,3.43%
5,COc1ccc(NC(=O)[C@H](Cc2ccccc2)Nc2cc(C)nc(NCc3ccccc3C)n2)cc1,4.42%
6,CC(C)C[C@H](NC(=O)c1cc2ccccc2s1)C(=O)N[C@H]1CCN(Cc2ccc(OC[C@@H]3CCCN3C)c(Cl)c2)C1,10.8%
7,CN(C)CCN(C)Cc1ccc(-c2ccc(NC(=O)c3cccc(Cl)c3)cc2)cc1,7.23%
8,CCc1c(CCNCCCCCCNCCc2ccc([N+](=O)[O-])cc2)ccc(O)c1O,-1.33%
9,CN(C)c1ccc(CN2CCC(NC(=O)c3ccc(-c4ccccc4Cl)s3)CC2)cc1,2.51%
10,Oc1ccc(Cl)cc1CN1CCCC(COC(c2ccc(F)cc2)c2ccc(F)cc2)C1 (stereo not given),0.85%
11,CCOc1c(OC)ccc2c1CCN(CCN1CCC(CNC(=O)c3ccc(-c4ccc(C#N)cc4)cc3)CC1)C2,-1.08%
12,Cc1cnc(Nc2cccc(CCN3CCOCC3)c2)nc1NC(C)C,9.35%
13,CS(=O)(=O)c1ccc(CNCc2cccc(-c3cccc(-c4nc5cc(C(F)(F)F)ccc5[nH]4)c3)c2)cc1,5.54%
14,COc1ccc(Oc2ccc(-c3c(C)[nH]c(C)c(Cl)c3=O)cc2)cc1,2.75%
15,Cc1ccc(NC(=O)c2ccc(NCCCN(C)Cc3ccccc3)c([N+](=O)[O-])c2)cc1F,8.67%
16,CSc1nc2nc(C)c(Cc3cccc(F)c3)c(C)n2n1,-1.07%
17,CC(C)c1ccc(CN2CCC(CNC(=O)c3cc(-c4ccccc4F)cs3)C2)cc1 (stereo not given),4.5%
18,Cc1nc(N)nc(N)c1OCCCOc1ccccc1Br,46.9%
19,CCC(C)OC(=O)C1=C(C)NC2=C(C(=O)CC(c3ccc(OC)c(OC)c3)C2)C1c1ccc(O)cc1 (stereo not given),3.25%
20,N#Cc1ccc2c(c1)CN(C1CCC(NC(=O)C3=Cc4cc(Cl)ccc4OC3)CC1)CCC2 (stereo not given),8.34%
